Bioassay records: PubChem, ICCB-Longwood Screening Facility, Harvard Medical School
Most compounds without a hit are left out; they make up all but 1.4% or so of the library.
MbtI inh = blocks the Mycobacterium tuberculosis siderophore enzyme MbtI; P9WFX0; inhibition, % (no concentration beside the values); purified MbtI enzyme, fluorescence intensity read-out; hit rate 0.89% among 100,000; in the data active = inhibition mostly above about 56%, no sharp cut-off; inactive = mostly below about 77%
Target sequence (P9WFX0 whole entry, looked up): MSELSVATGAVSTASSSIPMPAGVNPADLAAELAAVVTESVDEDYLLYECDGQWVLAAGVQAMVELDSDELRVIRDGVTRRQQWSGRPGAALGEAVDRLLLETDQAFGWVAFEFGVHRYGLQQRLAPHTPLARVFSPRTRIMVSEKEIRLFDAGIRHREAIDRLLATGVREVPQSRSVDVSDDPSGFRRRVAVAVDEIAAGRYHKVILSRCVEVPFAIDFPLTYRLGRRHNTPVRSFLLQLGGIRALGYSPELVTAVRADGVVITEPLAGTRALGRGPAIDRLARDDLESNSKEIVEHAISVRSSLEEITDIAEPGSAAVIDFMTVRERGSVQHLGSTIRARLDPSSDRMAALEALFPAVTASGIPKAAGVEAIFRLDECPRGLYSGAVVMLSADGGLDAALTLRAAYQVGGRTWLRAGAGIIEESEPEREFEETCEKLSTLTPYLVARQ
MenB inh = Mtb MenB enzyme inhibition; P9WNP5; MenB enzyme assay, absorbance read-out; inhibition, % (concentration not given with the values); hit rate 0.43% among 100,000; AID 540299; in the data active = inhibition above about 21%, passing the limit was not always enough
PV pol inh = inhibitors of poliovirus RNA polymerase binding and polymerization | P03300 | poliovirus polymerase elongation, fluorescence polarization; active compounds read low | % elongation, % (compound at 16.7 µg/mL) | hit rate 0.66% among 150,000 | AID 588519; in the data active = % elongation below about 90%
Large screens that a line does not name were inactive.

COc1cccc(NC(=O)c2ccccc2N(C)C(=O)CCC(=O)Nc2cccnc2)c1	none
CC(c1ccco1)N(C(=S)Nc1cccc(Cl)c1)C1CCCCC1 (stereo not drawn)	none
COc1cc(C)nc(SCC(N)=O)n1	none
Cc1ccccc1N1C(=O)C=CC1=O	MbtI inh 100
NC1=CC(=O)c2ccccc2C1=O	PV pol inh 88
CCN(CC)S(=O)(=O)c1ccc2c(c1)nc(CC(=O)O)n2C	MbtI inh 94, PV pol inh 81
CN(C1CCCCC1)S(=O)(=O)c1ccc(-n2cccn2)cc1	none
N/C(=N\C(=S)Nc1ccccc1)N1CCOCC1	none
CC1(C)CC(=O)c2cnc(NC(=O)c3ccc(Cl)cc3)nc2C1	none
O=C(NCCSc1nnnn1-c1ccccc1)c1ccccc1	none
Cc1cc(NC(=O)CSc2nc3ccccc3c(=O)n2CCO)n(-c2ccccc2)n1	none
COc1cccc(-c2nnn(-c3nc(CN4CCCCC4)nc4sc5c(c34)CCCC5)n2)c1	none
O=C(CN1C(=O)S/C(=C/c2ccc(N3CCCCCC3)o2)C1=O)N1CCCCCC1	none
CCCn1c2ccc(F)cc2c2nc3n(c(=O)c21)CCS3	none
COc1ccccc1-c1cc(C(=O)Nc2sc3c(c2C#N)CCCC3)no1	PV pol inh 82 (no result: MbtI inh, MenB inh)
CC(C)CNCCCN1CCOCC1	MenB inh 36
N#Cc1ccc(COC(=O)C2CCCCN2S(=O)(=O)c2cccc3nsnc23)cc1 (stereo not drawn)	PV pol inh 42.0
C[N+]1(C)CCOC12CCCCC2	MenB inh 45.4
O=c1cc(-c2ccccc2)nc(Nc2nc3ccccc3o2)[nH]1	PV pol inh 68.0
CCC(=O)n1nc(-c2ccco2)nc1SC	MbtI inh 54
O=C1c2ccccc2C(=O)N1CCc1ncn[nH]1	none (no result: MenB inh, PV pol inh)
CC(=O)N1C(=O)C2(OCC3(CO2)COC2(OC3)C(=O)N(C(C)=O)c3ccccc32)c2ccccc21 (stereo not drawn)	none
O=C1NC(=O)N(CCc2ccc(F)cc2)C(=O)/C1=C/c1cccc2ccccc12	none (no result: MbtI inh)
CC(C)c1cccc(C(C)C)c1O	none
N#Cc1c(SCC(=O)NCC2CCCO2)nc2c(c1-c1ccco1)CCCC2 (stereo not drawn)	none
Cc1ccc(CCNC(=O)C(C)c2c(C)n[nH]c2C)cc1 (stereo not drawn)	none
O=C(Cn1c(=O)c(CNc2ccccc2)cc2cc3c(cc21)OCCO3)Nc1ccccc1Cl	PV pol inh 51 (no result: MbtI inh, MenB inh)
COc1cc(NC(=O)CCCSc2nc(-c3ccco3)cc(C(F)(F)F)n2)cc(OC)c1OC	none (no result: MbtI inh, MenB inh)
COCCN(Cc1ccccc1)C(=O)c1ccc2c(c1)NC(=O)CS2	MbtI inh 62.9
Clc1cccc2sc(N3CCCC3)nc12	none
O=C(O)/C=C/C(=O)c1ccccc1	none
CCS(=O)(=O)c1ccc2oc(SCC(=O)N3CC(C)OC(C)C3)nc2c1 (stereo not drawn)	none
COc1nccn(-c2ccccc2)c1=O	none (no result: PV pol inh)
O=C(Nc1ccccc1C(=O)O)c1ccccc1	MbtI inh 55.5 (no result: MenB inh, PV pol inh)
CSC1=C(C#N)C(=O)NC(c2ccc(Cl)cc2)S1 (stereo not drawn)	PV pol inh 88.0
c1ccc(-c2nnc(SCCN3CCOCC3)o2)cc1	MenB inh 26.2
CN(C(=O)C1CCC(CNS(=O)(=O)c2cccc3nsnc23)CC1)C1CCCCC1 (stereo not drawn)	none
O=S(=O)(Nn1cc(-c2ccccc2)[nH]c1=S)c1ccc2c(c1)OCCO2	none
O=C(CC1OC(=O)c2ccccc21)c1ccc(Cl)s1 (stereo not drawn)	PV pol inh 85.0
Cc1cc(O)c(NC(=O)c2ccccc2Cl)cc1C	none
N#CC(C#N)=Cc1c(Cl)nc2sccn12	PV pol inh 67
Cc1ccc2occ(CC(=O)N(Cc3ccccc3Cl)C3CCS(=O)(=O)C3)c2c1 (stereo not drawn)	PV pol inh -14 (no result: MbtI inh, MenB inh)
NC(=S)c1cccc(Oc2ccccc2)c1	PV pol inh 87.0
N#CSCC(=O)c1cccs1	PV pol inh 85.0 (no result: MbtI inh)
CCOc1ccc(N2C(=O)CC(N3CCCCC3CC)C2=O)cc1 (stereo not drawn)	MbtI inh 55
CN(Cc1cccs1)S(=O)(=O)c1cn(C)c(=O)n(C)c1=O	none
O=C(COC(=O)c1ccc2ccccc2n1)c1ccc2[nH]c(=O)[nH]c2c1	none
Cc1cccc(N2C(=O)CC(Sc3nccc(C)n3)C2=O)c1 (stereo not drawn)	MbtI inh 63
CC(C)N(C(=O)Cn1nnc2ccccc21)C(C(=O)NCc1ccco1)c1ccccc1 (stereo not drawn)	none
Cc1ccc(O)c(C(=O)c2cnn(C(=O)Cc3csc(C)n3)c2)c1	PV pol inh 86
Cc1ccc2c(COC(=O)c3ccc(Cl)nc3)cc(=O)oc2c1	none
CCn1c(=O)n(CC)c2cc(S(=O)(=O)N3CCOCC3)ccc21	none (no result: MbtI inh)
O=c1[nH]c(=S)n(CCc2ccccc2)c2c1CN(CCc1ccccc1)CN2	none
O=c1[nH][nH]c(=S)n1Cc1ccccc1	none
Cc1nn(CC(=O)N2CCCCC2)c(=O)c2ccccc12	none
O=C1C=C(Nc2ccccc2)C(=O)c2ccccc21	none
O=C1Cc2ccccc2C(=O)N1c1cccc(C(F)(F)F)c1	none
CCN1CCCC1CNC(=O)c1sc2nc3n(c(=O)c2c1C)CCCCC3 (stereo not drawn)	none
COC(=O)C1CCN(C(=O)COc2ncnc3c(Cl)cc(Cl)cc23)CC1	none
CCOC(=O)c1sc(N)c(C(=O)OCC)c1C	PV pol inh 79 (no result: MbtI inh)
Cc1cc(C)c2c(=O)n(C(=O)c3cccs3)sc2n1	MbtI inh 100
CCc1cc(C(=O)O)c(SSc2sc(CC)cc2C(=O)O)s1	MbtI inh 102, PV pol inh 76
CCC(C)NC(=O)Nc1cccc(C)c1 (stereo not drawn)	none
C[C@]12N[C@H](Cc3ccccc31)c1ccccc12	none
CN(C(=O)c1c2c(nc3ccccc13)C(=O)N(C1CCCCC1)C2)C1CCCCC1	none
Cc1ccc(Cn2ccsc2=NC(=O)COC(=O)c2ccc(-n3cnnn3)cc2)cc1	none (no result: PV pol inh)
O=C1CSCC(=O)N1c1cc(C(F)(F)F)cc(C(F)(F)F)c1	none
CCN(CC)C(=O)c1noc2c1COc1ccccc1-2	none
O=c1c(=NO)c(=O)c2ccccc12	PV pol inh 32.0
CCCC(C)C(=O)Nc1cc(C)ccn1 (stereo not drawn)	none
O=C(NCc1cccs1)c1csc(C2COc3ccccc3O2)n1 (stereo not drawn)	none
O=C(/C=C/Sc1ccccn1)c1ccccc1	none
Nc1nnc2cc(C(=O)c3cc(F)ccc3O)cnn12	none
COc1ccccc1CN1CCN(C(CC(C)C)c2nnnn2Cc2ccc(F)cc2)CC1 (stereo not drawn)	MenB inh 32.5
COc1ccc(/C=N/n2cnnc2)cc1	none
Cc1cc(C)c2c(=O)n(-c3ccccc3)[nH]c2n1	MbtI inh 52
O=c1ccsn1Cc1ccccc1	MbtI inh 93
NC(=O)N/N=C/c1cn(-c2ccccc2)nc1-c1ccccc1	none
CCCc1nc2ccccc2c(C(=O)OCC#N)c1CC	none
CC(/C=C/c1ccccc1)=N\NC(N)=S	MbtI inh 91
S=C(Nc1ccc2nsnc2c1)N1CCCC1	PV pol inh 89.0
COCCNC(=O)c1ccc2c(c1)CCN2S(=O)(=O)c1ccc(C)cc1	none
CC(C)CSc1nc2sccc2c(=O)n1-c1ccccc1	none
O=C1Nc2ccccc2-c2ccccc2N1	none
Fc1ccc(NC(=S)N2CCCCC2)cc1	none
